Records with an inconclusive call do not appear. A call without a number means that no potency is given here. Calls of active or inactive are those of the source. Calls come from the whole dose curve; as a rule, active = well fitted activation curve with a large enough effect in the repeat runs; inconclusive = weak or mixed curves, or effect the other way; inactive = no such curve, though single readings can be large or run the other way.
assay: qHTS assay to identify small molecule agonists of the estrogen related receptor signaling pathway with the pleiotropic PPARgamma coactivator (PGC) from Tox21 10K library (AID 1224842); settings: PGC/ERR reporter cell line, luciferase ONE-Glo, 18 h; series mostly up to 92.4 µM; note: nearly all actives have a fitted effect of over 15% in size
Description: National Center for Advancing Translational Sciences [NCATS] NIH Chemical Genomics Center [NCGC] U.S. Environmental Protection Agency [EPA] National Institutes of Environmental Health Sciences [NIEHS] National Toxicology Program [NTP] Assay overview: Estrogen related receptors (ERRs), the first orphan nuclear receptors discovered, play an important role in the control of cellular energy metabolism. ERRs are required for high-energy production in response to the environmental challenges. The pleiotropic PPARgamma coactivator (PGC) is a major partner of ERR and a key regulator in energy homeostasis. Together they have been implicated in the etiology of metabolic disorders such as Type 2 diabetes and metabolic syndrome. ERR-alpha was also identified as an adverse marker for breast cancer progression; ERR-alpha-positive tumors have a poor prognosis. To screen and to identify environmental compounds that perturb the PGC/ERR signaling pathways could provide valuable information for potential therapeutic or preventive measures in the treatment of metabolic disease. For identifying PGC/ERR agonists, PGC/ERR cell line (provided by NTP) has been used to screen Tox21 10K library.
Assay Protocol Summary: The PGC/ERR cells were dispensed at 2,000 cells/5 ul/well in 1536-well white plates using a Multidrop dispenser. After the assay plates were incubated at a 37 C/5% CO2 incubator for 6 hours, 23 nL of compounds dissolved in DMSO, positive and negative controls or DMSO only was transferred to the assay plate by a pin tool. The plates were incubated at 37 C for 18 hours. 4 ul/well of One-Glo reagent was added into the assay plates using a Flying Reagent Dispenser. After 30-minute incubation at room temperature, the luminescence intensity in the plates was measured using a ViewLux plate reader.
Potency is the fitted concentration of half-maximal effect.

Row | Structure (SMILES) | Potency
1 | C=COCC(C)C | inactive
2 | COc1cc(C(=O)NC2CCN(C)CC2)ccc1Nc1ncc2c(n1)N(C1CCCC1)CC(F)(F)C(=O)N2C | 2.5 µM (active)
3 | CCOC(=O)/C=C/C(=O)OCC | inactive
4 | N#[N+]c1ccc2c(S(=O)(=O)[O-])cccc2c1O | inactive
5 | CC(=O)OCCN(CCOC(C)=O)c1ccc(N=Nc2ccc([N+](=O)[O-])cc2C#N)cc1 | inactive
6 | Cc1[nH]cnc1CN1CCc2c(c3ccccc3n2C)C1=O | inactive
7 | O=[N+]([O-])c1cc(C2CCCCC2)c(O)c([N+](=O)[O-])c1 | inactive
8 | FC(F)(F)c1ccccc1Cl | inactive
9 | CC(C)C[C@H](NC(=O)[C@H](CCc1ccccc1)NC(=O)CN1CCOCC1)C(=O)N[C@@H](Cc1ccccc1)C(=O)N[C@@H](CC(C)C)C(=O)[C@@]1(C)CO1 | inactive
10 | Cc1ccccc1N=C(N)Nc1ccccc1C | inactive
11 | COC(=O)c1nc(Cl)c(Cl)nc1N | inactive
12 | C[C@@]12CCC[C@H]1[C@@H]1CC[C@H]3C[C@@H](O)CC[C@]3(C)[C@H]1CC2 | inactive
13 | C[C@@H]1CN(CCCn2c3ccccc3c3ccccc32)C[C@H](C)N1 | inactive
14 | O=C(OCC(O)CO)c1ccccc1Nc1ccnc2cc(Cl)ccc12 (stereo not given) | inactive
15 | CCCCCCCCCCCCCCN(CCO)CCO | inactive
16 | Cc1cc(O)ccc1O | inactive
17 | O=Cc1c2ccccc2c(Cl)c2ccccc12 | inactive
18 | O=C(O)CCCCCCCCCCCBr | inactive
19 | CC1(C)[C@H](C(=O)O)N2C(=O)C[C@H]2S1(=O)=O | inactive
20 | CCCCCC#CC(=O)OC | inactive

Row | Structure (SMILES) | Potency
21 | COc1cc(C(=O)NCCCCCC(=O)O)cc(OC)c1OC | inactive
22 | Brc1cc2ccccc2c2ccccc12 | inactive
23 | Cc1cc(O)c(C)c(C)c1O | inactive
24 | CC(=O)Nc1ccc(C)cc1C | inactive
25 | CCCCCCCCCI | 8.79 µM (active)
26 | CC(O)c1ccccc1 (stereo not given) | inactive
27 | C[C@@H](O[C@H]1OCCN(Cc2n[nH]c(=O)[nH]2)[C@H]1c1ccc(F)cc1)c1cc(C(F)(F)F)cc(C(F)(F)F)c1 | inactive
28 | O=C1Cc2cc(Cl)ccc2N1 | inactive
29 | CN1C[C@H](C(=O)N[C@]2(C)O[C@@]3(O)[C@@H]4CCCN4C(=O)[C@H](Cc4ccccc4)N3C2=O)C[C@@H]2c3cccc4[nH]cc(c34)C[C@H]21 | inactive
30 | OC1(c2ccccc2)CCNCC1 | inactive
31 | CCC(C)(C)OC | inactive
32 | Oc1cccc(O)c1O | 8.56 µM (active)
33 | O=c1cc(-c2ccccc2)oc2ccc3ccccc3c12 | 0.243 µM (active)
34 | C=C/C(C)=C/C/C=C(\C)CCC=C(C)C | inactive
35 | Cc1ccc2c(Br)cc(Br)c(O)c2n1 | inactive
36 | CC1(C)[C@@H](OC(=O)CCC(=O)O)CC[C@]2(C)[C@H]3C(=O)C=C4[C@@H]5C[C@@](C)(C(=O)O)CC[C@]5(C)CC[C@@]4(C)[C@]3(C)CC[C@@H]12 | inactive
37 | CCC(=O)C1CC(C(C)C)CC=C1C (stereo not given) | inactive
38 | CC(=O)[C@H]1[C@H](C#N)C[C@H]2[C@@H]3CC=C4C[C@@H](O)CC[C@]4(C)[C@H]3CC[C@@]21C | inactive
39 | CC(C)=CCC/C(C)=C/CC/C(C)=C/CCC(=O)OC/C=C(\C)CCC=C(C)C | inactive
40 | CC(C)Nc1cccnc1N1CCN(C(=O)c2cc3cc(NS(C)(=O)=O)ccc3[nH]2)CC1 | inactive

From PubChem BioAssay (Tox21)
